# Test results reported in the supplement of paper PMC6953052.
# Where “and” joins values, the source holds several entries; their conditions need not be identical. Equal entries are not always repeated. Structures can show the parent of a compound that is named as a salt. Whole data set: some 1,700 compounds, median “fraction of GFP-LC3-positive cells (≥5 vesicles/cell)” near 0.43, cut for the highest 2% near 0.81. The sample holds the highest values, similar compounds and a random draw of the others, so the mix is not that of the screen.
# System: CbCln3 Δex7/8/Δex7/8 GFP-LC3 cerebellar neuronal cells
# Assay: fraction of GFP-LC3-positive cells (≥5 vesicles/cell); higher = more autophagosome accumulation
# Outline: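 By pin transfer, ~50 nL of compound in DMSO went in duplicate into 384-well plates holding 2 × 10^3 wild-type or mutant CbCln3 cerebellar cells per well that stably express GFP-LC3, followed by 24 h at 33 °C. The final 30 min included Hoechst 33342 and LysoTracker Red, and then came 3.2% PFA fixation and 10× imaging of three fields per well. Each value gives the fraction of cells above a vesicle threshold, averaged across duplicates, with CellProfiler counting GFP-LC3 vesicles and out-of-focus images left out. The threshold is 5 or more vesicles per cell.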
row,Compound,fraction of GFP-LC3-positive cells
1,C=C(C)[C@H]1O[C@H]2CC[C@@]3(C)[C@@](O)(CC[C@H]4[C@@H]5OC(C)(C)[C@H]6C[C@@H]7C(=C)Cc8c(Cl)cc9[nH]c(c5c9c8[C@@]76O)[C@@]43C)[C@]23O[C@@H]3[C@H]1O,0.866
2,CC[C@H]1CN2CCc3cc(OC)c(OC)cc3[C@@H]2C[C@@H]1C[C@H]1NCCc2cc(OC)c(OC)cc21.Cl.Cl [Emetine dihydrochloride],0.546
3,Br.C[C@@H]1NCCc2cc(O)c(O)cc21 [Salsolinol hydrobromide],0.504
4,C/C=C(/C)C(=O)O[C@H]1C(C)=C2[C@H]([C@@H]1OC(=O)CCCCCCC)[C@@](C)(OC(C)=O)C[C@H](OC(=O)CCC)[C@@]1(O)[C@H]2OC(=O)[C@@]1(C)O,0.847
5,"N=C(N)NOCC[C@H](N)C(=O)O.O.O=S(=O)(O)O [Canavanine sulfate monohydrate (L,+)]",0.416
6,CCCC(C)(COC(N)=O)COC(=O)NC(C)C (configuration not stated) [Carisoprodol],0.466
7,C[N+](C)(C)CCCCCCCCCC[N+](C)(C)C.[Br-].[Br-] [Decamethonium bromide],0.418
8,C/C1=C/C(=O)O[C@@H]2C[C@@H](CC[C@H](C)/C=C\CC1)O[C@@](O)([C@@H]1CSC(=O)N1)C2 [Latrunculin B],0.84
9,C[C@@]12N[C@@H](Cc3ccccc31)c1ccccc12.O=C(O)/C=C\C(=O)O [(-)-MK 801 hydrogen maleate],0.432
10,CC(=O)c1c(O)c(C)c(O)c(Cc2c(O)c3c(c(C(=O)/C=C/c4ccccc4)c2O)OC(C)(C)C=C3)c1O [Rottlerin],0.553
11,CC(=O)c1c(O)c(C)c(O)c(Cc2c(O)c3c(c(C(=O)/C=C/c4ccccc4)c2O)OC(C)(C)C=C3)c1O,0.551
12,CC(=O)O[C@H]1CC[C@@]2(C)C(=CC[C@@H]3[C@@H]2CC[C@]2(C)C(=O)CC[C@@H]32)C1 [Dehydroisoandosterone 3-acetate],0.384
13,CN1C(CC(O)c2ccccc2)CCCC1CC(O)c1ccccc1.Cl (configuration not stated) [Lobelanidine hydrochloride],0.433
14,COc1cc2c(cc1O)[C@@H]1Cc3ccc(OC)c(O)c3CN1CC2 [Scoulerine],0.821
15,"COc1ccc2c(c1OC)CN1CCc3cc4c(cc3C1C2)OCO4 (configuration not stated) [(d,l)-Tetrahydroberberine]",0.303
16,COc1ccc2c(c1O)-c1c(OC)c(OC)cc3c1[C@H](C2)N(C)CC3 [Isocorydine (+)],0.379
17,C[C@H]1O[C@@H](OC2CC[C@]3(C=O)[C@H]4CC[C@]5(C)[C@@H](C6=CC(=O)OC6)CC[C@]5(O)[C@@H]4CC[C@]3(O)C2)C[C@H](O)[C@@H]1O (some centres not stated) [Helveticoside],0.378
18,N#CC(C#N)=Cc1ccc(O)cc1 [Tyrphostin-8],0.461
19,CCN1C[C@@]2(COC)C3[C@@H](OC)[C@H]4[C@@H]1[C@@]3(C1C[C@@]3(O)[C@H](OC(=O)c5ccccc5)C1[C@]4(OC(C)=O)[C@@H](O)[C@H]3OC)[C@@H](OC)C[C@H]2O (some centres not stated) [Aconitine],0.413
20,Cc1c2ccncc2c(C)c2c1[nH]c1ccccc12 [Ellipticine],0.954
21,Cc1nccc2c1[nH]c1ccccc12.Cl [Harmane hydrochloride],0.55
22,O=C(CCCN1CCC(n2c(=O)[nH]c3ccccc32)CC1)c1ccc(F)cc1 [Benperidol],0.358
23,COc1cc2c(c(OC)c1OC)-c1ccc(O)c(=O)cc1[C@@H](N)CC2 [Trimethylcolchicinic acid],0.415
24,COC1=C[C@@H]2C3=C([C@@H]2C1=O)[C@@H](NC(C)=O)CCc1cc(OC)c(OC)c(OC)c13 [Lumicolchicine gamma],0.401

row,Compound,fraction of GFP-LC3-positive cells
1,COc1cc2c(c(OC)c1OC)-c1ccc(OC)c(=O)cc1[C@@H](NC(C)=O)CC2 [Colchicine],0.906
2,CC[C@@H]1/C=C/C=C/C[C@H](C)[C@@H](O)[C@](C)(O)C(=O)[C@H](C)[C@@H](O)[C@H](C)C(=O)[C@H](C)[C@@H](O)[C@H](C)/C=C/C(=O)O[C@H]2[C@@H](C)[C@@H](CC1)O[C@@]1(CC[C@@H](C)[C@@H](C[C@H](C)O)O1)[C@@H]2C [oligomycin A],0.578
3,CC1=C2C[C@H]3[C@@H](CC=C4C[C@@H](O)CC[C@@]43C)[C@@H]2CC[C@]12O[C@@H]1C[C@H](C)CN[C@H]1[C@H]2C [cyclopamine],0.448
4,CCCCC/C=C\C/C=C\C/C=C\C/C=C\CCCC(=O)NCCc1ccc(O)c(O)c1 [Arachidonoyl dopamine],0.658
5,CCCCC/C=C\C/C=C\C/C=C\C/C=C\CCCC(=O)NCc1ccc(O)c(OC)c1 [Arvanil],0.848
6,CCCCC/C=C\C/C=C\C/C=C\C/C=C\CCCC(=O)NCC(=O)O [N-Arachidonoylglycine],0.376
7,CCCCC/C=C\C/C=C\C/C=C\C/C=C\CCCC(=O)NCC(=O)O,0.263
8,CC(C)NCC(O)c1ccc(N)c(C#N)c1 (configuration not stated),0.462
9,COc1cc([C@@H]2c3cc4c(cc3[C@H](O)[C@H]3COC(=O)[C@H]23)OCO4)cc(OC)c1OC [Podophyllotoxin],0.884
10,COc1ccc2c(c1OC)C(=O)O[C@@H]2[C@H]1c2cc3c(cc2CCN1C)OCO3.Cl [Hydrastine hydrochloride],0.423
11,Cl.Cl.Fc1ccc(C(OCCN2CCN(CCCc3ccccc3)CC2)c2ccc(F)cc2)cc1,0.168
12,CO/C1=C\C(C)=C\[C@@H](C)[C@@H](O)[C@@H](C)C/C(C)=C/C=C/[C@H](OC)[C@@H]([C@@H](C)[C@@H](O)[C@H](C)[C@@]2(O)C[C@@H](O)[C@H](C)[C@@H](C(C)C)O2)OC1=O [bafilomycin A1],0.924
13,O[C@H]1[C@H]2[C@H](O)CCCN2C[C@H]1O [swainsonine],0.371
14,CN1CCC2=C[C@H](O)[C@H]3OC(=O)c4cc5c(cc4[C@H]3[C@@H]21)OCO5 [Hippeastrine hydrobromide],0.407
15,CN1Cc2c(ccc3c2OCO3)[C@@H]2[C@H]1c1cc3c(cc1C[C@@H]2O)OCO3.O [Chelidonine (+)],0.93
16,CN1CCc2cc3c(cc2[C@H]1[C@@H]1OC(=O)c2c1ccc1c2OCO1)OCO3 [Bicuculline (+)],0.326
17,C[C@@H]1CC([C@H](O)CC2CC(=O)NC(=O)C2)C(=O)[C@@H](C)C1 (some centres not stated) [cycloheximide],0.481
18,C[C@@]1(CO)[C@H](O)CC[C@@]2(C)[C@H]1CC[C@H]1C[C@@H]3C[C@@]12CC[C@]3(O)CO [aphidicolin],0.623
19,CC(=O)OCC(=O)[C@H]1CC[C@H]2[C@@H]3CC[C@H]4C[C@H](O)CC[C@]4(C)[C@H]3C(=O)C[C@]12C [Alfadolone acetate],0.441
20,CCCCc1ccc(C(=O)O)nc1 [Fusaric acid],0.408
21,O=C1C=CC(=O)c2c(O)cccc21 [juglone],0.367
22,N#CC(C#N)=NNc1ccc(OC(F)(F)F)cc1,0.936
23,COc1cc2c(cc1OC)C(C)NCC2.Cl (configuration not stated),0.422
24,Cc1nccc2c1[nH]c1cc(O)ccc12.Cl.O [Harmol hydrochloride monohydrate],0.441

row,Compound,fraction of GFP-LC3-positive cells
1,OC(c1ccccc1)(c1ccccc1)C1CCNCC1 [Azacyclonol],0.306
2,C/C(O)=C(\C#N)C(=O)Nc1cc(Br)ccc1Br,0.547 and 0.552
3,O=C(CCCN1CCC2(CC1)C(=O)NCN2c1ccccc1)c1ccc(F)cc1 [Spiperone],0.376
4,C=C1[C@@H]2CC[C@H]3[C@]4(C)C[C@H](O[C@H]5O[C@H](CO)[C@@H](OS(=O)(=O)[O-])[C@H](OS(=O)(=O)[O-])[C@H]5OC(=O)CC(C)C)C[C@@H](C(=O)O)[C@H]4CC[C@]3(C2)[C@H]1O.[K+].[K+] [Atractyloside potassium salt],0.314
5,O.O.O.O=C1OC2(c3cc(Br)c([O-])cc3Oc3c2cc(Br)c([O-])[c]3[Hg][OH])c2ccccc21.[Na+].[Na+] (configuration not stated) [Merbromin],0.954
6,C[C@@H]1CC[C@@]2(NC1)O[C@H]1C[C@H]3[C@@H]4CC=C5C[C@@H](O)CC[C@]5(C)[C@H]4CC[C@]3(C)[C@H]1[C@@H]2C [Solasodine],0.378
7,CN1C[C@H](CNC(=O)OCc2ccccc2)C[C@@H]2c3cccc4c3c(cn4C)C[C@H]21 [Metergoline],0.238
8,c1ccc(C2CC2)c(OCC2=NCCN2)c1,0.404
9,CCNC(=O)[C@H]1O[C@@H](n2cnc3c(N)ncnc32)C(O)[C@H]1O (some centres not stated) [5'-N-Ethylcarboxamidoadenosine (NECA)],0.445
10,COc1cc2c(cc1O)C[C@H]1c3c(cc(O)c(OC)c3-2)CCN1C [Boldine],0.447
11,Cc1c(C(=O)c2cccc3ccccc23)c2cccc3c2n1[C@H](CN1CCOCC1)CO3,0.451 and 0.539
12,CC1=NCCc2c1[nH]c1cc(O)ccc21.Cl.O.O [Harmalol hydrochloride dihydrate],0.479
13,CC(=O)C(C)O.CC(Cc1ccccc1)NCCC(c1ccccc1)c1ccccc1 (configuration not stated) [Prenylamine lactate],0.266
14,C[C@H](N)C(=O)N[C@@H](C)C(=O)N[C@@H](Cc1ccccc1)C(=O)CCl,0.742 and 0.818
15,CC(C)c1c(CN(C)C(C)Cc2ccccc2)n(C)n(-c2ccccc2)c1=O (configuration not stated) [Famprofazone],0.405
16,CC(C)(C)c1cc(C=C(C#N)C#N)cc(C(C)(C)C)c1O,0.718
17,N#CC(C#N)=Cc1cc(O)c(O)c(O)c1,0.46
18,CC(C)(C)c1cc(C=C(C#N)C#N)cc(C(C)(C)C)c1O [tyrphostin 9],0.882
19,N#CC(C#N)=Cc1ccc(O)c(O)c1,0.348
20,"COc1ccc(CC2c3cc(OC)c(OC)cc3CCN2C)cc1OC (racemic) [Laudanosine (R,S)]",0.508
21,c1cncc([C@H]2CCCCN2)c1 [Anabasine],0.34
22,C[N+]1(C)C2CC[C@H]1C[C@@H](OC(=O)C(CO)c1ccccc1)C2.O=[N+]([O-])[O-] (some centres not stated) [Methylatropine nitrate],0.451
23,COc1ccc(CCN2CCC(Nc3nc4ccccc4n3Cc3ccc(F)cc3)CC2)cc1 [Astemizole],0.587
24,CC[N+]1(C)CCCC(OC(=O)C(O)(c2ccccc2)c2ccccc2)C1.[Br-] (configuration not stated) [Pipenzolate bromide],0.4
